Hit rate of the full screen: of about 290,000 compounds, about 150 (0.052%) were called active.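 How the source made its calls: active means inhibition of at least 50% with at least 30 cells and total cytoplasm GFP at most 10,000,000; inconclusive means under 30 cells or total GFP of 10,000,000 plus; inactive means the rest.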 Shown is part of a subset that was picked to be rich in actives. Potency and affinity values are given separately.
What follows are molecules tested against G-protein coupled receptor 35 (Homo sapiens) (UniProt Q9HC97) (assay: inhibition of zaprinast-stimulated GPR35 beta-arrestin translocation – imaging, U2OS, beta-arrestin-GFP, zaprinast agonist, primary screen (AID 2058)). Conditions: zaprinast antagonism, at 10 µM, stronger effect = higher value.
G-protein coupled receptor 35 (Homo sapiens), sequence (Q9HC97 whole entry, looked up): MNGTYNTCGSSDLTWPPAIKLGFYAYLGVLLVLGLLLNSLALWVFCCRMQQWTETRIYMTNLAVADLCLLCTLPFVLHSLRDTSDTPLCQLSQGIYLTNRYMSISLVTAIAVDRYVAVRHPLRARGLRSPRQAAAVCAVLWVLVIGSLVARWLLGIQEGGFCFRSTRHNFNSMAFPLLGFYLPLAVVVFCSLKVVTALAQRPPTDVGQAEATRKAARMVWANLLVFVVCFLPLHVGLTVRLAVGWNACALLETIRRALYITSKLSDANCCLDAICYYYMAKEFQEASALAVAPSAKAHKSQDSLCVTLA

| SMILES | inhibition |
| --- | --- |
| Cc1ccc(C(=O)N(CC(=O)NC2CCCC2)c2ccccc2C)s1 | 4.4% (inactive) |
| O=C(CCC1N=C2c3ccccc3N=C(SCC(=O)NCC3CCCO3)N2C1=O)NCc1ccc(F)cc1 (stereo not given) | -0.5% (inactive) |
| CCCCOC(=O)c1ccc(NC(=O)c2cc(Cl)c(Cl)cc2C(=O)O)cc1 | -5.9% (inactive) |
| C=CCCCCCCCCc1nc(=S)[nH][nH]1 | -18.8% (inactive) |
| CCc1ccc2[nH]c(=O)c(CN(CCN3CCOCC3)C(=O)Nc3ccccc3F)cc2c1 | 8.5% (inactive) |
| O=C(O)COc1ccc(/C=C/C(=O)c2ccc3ccccc3c2)cc1 | 12.2% (inactive) |
| O=C(NC1CCCCCC1)C1CCCN(S(=O)(=O)c2cccs2)C1 (stereo not given) | -5.5% (inactive) |
| O=C(NCC1CC1)Nc1ccccc1 | -5% (inactive) |
| COC(=O)c1cnn(-c2ccccc2)c1/C=N/NC(=S)Nc1ccccc1 | 35.2% (inactive) |
| COc1ccc(C(=O)/C=C/C(=O)N(CC(=O)NC2CCCCC2)CC2CCCO2)c(O)c1 (stereo not given) | 69.1% (active) |
| COc1ccc(OC)c2[nH]c(C(=O)N3CCC(C(=O)O)CC3)cc12 | -3.2% (inactive) |
| CCOC(=O)N1CC=C2C(C#N)=C(N)C(C#N)(C#N)[C@H](c3cccs3)C2C1 (stereo not given in full) | 12.4% (inactive) |
| NS(=O)(=O)c1cccc(C(=O)NC2CCSc3ccccc32)c1 (stereo not given) | -7.4% (inactive) |
| CC(C)N(CCc1ccncc1)C(=S)Nc1ccc(F)c(Cl)c1 | 4.6% (inactive) |
| COc1cc(/C=N/O)cc(Cl)c1OC | 1.8% (inactive) |
| COc1ccccc1/C=C/C(=C1/C(=O)N(c2ccccc2)N=C1C)c1ccc(C)cc1 | -2% (inactive) |
| Cc1cccc(NC(=O)C2CCN(S(=O)(=O)c3cccc4nonc34)CC2)c1 | -1.2% (inactive) |
| CC(=O)Nc1sc(/C(C#N)=C\c2cccc(Cl)c2)nc1-c1ccc(C)cc1 | 18.1% (inactive) |
| CN(C)c1nc(N2CCN(c3ccccc3)CC2)c(C#N)c(=O)o1 | 16.3% (inactive) |
| CC[n+]1ccc(/C=C/c2ccc(N(C)C)cc2)c2ccccc21 | 103% (active) |
| COC(=O)c1ccc(/C=C(\C#N)C(=O)NC(C)c2ccccc2)cc1 (stereo not given) | -3.1% (inactive) |
| Cc1ccc(OCC(=O)N2CCN(C(=O)c3ccncc3)CC2)cc1 | -6.5% (inactive) |
| Cc1ccccc1Cn1c2ccccc2c2cnn(CC(=O)NCCCN3CCN(C)CC3)c(=O)c21 | -6.2% (inactive) |

| SMILES | inhibition |
| --- | --- |
| COc1ccc2c(c1)c(/C=C/c1cc[n+](C)cc1)cn2C | 48.7% (inactive) |
| O=C(/C=C/c1ccccc1)NC(NC(=S)Nc1cc(Cl)ccc1Cl)C(Cl)(Cl)Cl (stereo not given) | 27.8% (inactive) |
| Cc1cc(-c2nn(-c3ccccc3F)cc2CN2CCC(O)CC2)c(C)s1 | -0.9% (inactive) |
| COc1ccc(CNc2cc(C)nc3ccc(OC)cc23)cc1 | 7.8% (inactive) |
| CN1CC=C2C(C#N)=C(N)C(C#N)(C#N)[C@H](c3ccoc3)[C@H]2C1 | 74.6% (active) |
| O=C1c2ccc([N+](=O)[O-])cc2NC(c2ccco2)N1/N=C/c1ccco1 (stereo not given) | -4.6% (inactive) |
| Cc1ccc(S(=O)(=O)N/N=C/c2cccc(OC3CSC3)c2)cc1 | 9.4% (inactive) |
| Cc1ccc2nc(/C(C#N)=C/c3ccc(O)c(O)c3)[nH]c2c1 | -1.2% (inactive) |
| CC(=O)c1cccc(NC(=O)/C(=C\c2ccco2)NC(=O)c2ccco2)c1 | -5.7% (inactive) |
| COc1cc(/C=C2/SC(=S)N(Cc3ccccc3)C2=O)cc(Cl)c1O | 74.4% (active) |
| CC(=O)N1CC=C2C(C#N)=C(N)C(C#N)(C#N)C(C)C2C1 (stereo not given) | 13.2% (inactive) |
| Cc1cc(/C=C(\C#N)c2nc3ccccc3[nH]2)c(C)n1C | -1.1% (inactive) |
| Cc1ccc(CNC(=S)NC2CCCCC2)cc1 | -8.5% (inactive) |
| Cc1ccc(-c2c(C(=O)N/N=C/c3ccc(C)o3)nnn2-c2nonc2N)cc1 | 9.3% (inactive) |
| COc1ccc(C)cc1Nc1n[n+](-c2ccccc2)c(-c2ccc(C(=O)O)cc2)s1 | 7.9% (inactive) |
| CCCS(=O)(=O)c1c(S(=O)(=O)CCC)c2c3ccccc3ccn2c1C(N)=O | -10.5% (inactive) |
| CN1C=CC2=C(C#N)C(N)C(C#N)(C#N)[C@H](c3ccccc3)[C@H]2C1 (stereo not given in full) | 38.1% (inactive) |
| CCn1c(CC(=O)Nc2ccccc2F)nnc1SCC(=O)N1CCN(c2ccccc2)CC1 | -10.6% (inactive) |
| CC1CCCC(C)N1C(=O)c1cc2ncc(CCCl)cn2n1 (stereo not given) | -11.5% (inactive) |
| CCCCc1ccc(/C=C2\C(=O)c3ccccc3C(O)=C2C(=O)OCC)cc1 | 59% (active) |
| COC(=O)c1sc(S(=O)(=O)N2CCC(C)CC2)c(C(=O)OC)c1C | 10.9% (inactive) |
| Cc1cc(-c2nnc(SCC(=O)Nc3ccccc3Cl)n2C)no1 | 18.2% (inactive) |
| O=C(NC(c1ccccc1)c1ccccc1)c1ccc(CO)cc1 | 7% (inactive) |

| SMILES | inhibition |
| --- | --- |
| Cc1cc(NC(=O)CSc2nnc(-c3c[nH]c4ccccc34)n2-c2ccc(Cl)cc2)no1 | 3.9% (inactive) |
| COc1ccccc1NC(=O)N1CCN(Cc2ccc3c(c2)OCO3)CC1 | -7.3% (inactive) |
| CC(NC(=O)Cn1nc(C(=O)O)c2ccccc2c1=O)C12CC3CC(CC(C3)C1)C2 (stereo not given) | 8% (inactive) |
| O=C(Nc1ccnn1C1CCN(Cc2ccc(OC(F)F)cc2)CC1)C1CCCC1 | 9.2% (inactive) |
| Cn1cc(/C=C/c2cc[n+](C)cc2)c2cc(F)ccc21 | 29.2% (inactive) |
| CC(/C=C1\SC(=S)N(CCC(=O)Nc2ccc(O)cc2)C1=O)=C\c1ccccc1 | 0.1% (inactive) |
| Cc1nc(N2CCCCC2)c2c(C)c(C(=O)Nc3cccc(C(F)(F)F)c3)sc2n1 | 14.1% (inactive) |
| CC(C)c1ccc(C(=O)NC(=S)Nc2ccc3[nH]c(=O)[nH]c3c2)cc1 | -6.7% (inactive) |
| COc1cc(/C=C2/SC(=S)N(Cc3ccccc3)C2=O)ccc1O | -5.7% (inactive) |
| N=C1/C(=C\c2ccc(-c3cc(Cl)cc(Cl)c3)o2)C(=O)N=C2SC=C(c3ccccc3)N12 | -4.5% (inactive) |
| COC(=O)c1cnn(-c2ccc(Cl)cc2)c1/C=N/NC(N)=S | 7% (inactive) |
| O=C(CCN1C(=O)/C(=C/c2ccc3c(c2)OCO3)SC1=S)Nc1ccc(C(=O)O)cc1 | 0.4% (inactive) |
| N#CC1=C(N)C(C#N)(C#N)[C@H](c2ccncc2)[C@H]2CN(C(=O)OCc3ccccc3)CC=C12 | 1% (inactive) |
| COc1ccc2c(c1)NC(c1ccc(N(C)C)cc1)c1cccn1-2 (stereo not given) | 83.6% (active) |
| CCCCCC(=O)N/N=C(\C)c1ccc(Cl)cc1 | -9.2% (inactive) |
| Nc1nonc1-n1nnc(C(=O)N/N=C/c2ccc(OCc3ccc(F)cc3)cc2)c1COc1ccccc1 | 5.9% (inactive) |
| Cc1ccc(S(=O)(=O)N[C@@H](Cc2ccccc2)C(=O)N2CCC(C(=O)N[C@@H](CC(C)C)C(=O)O)CC2)cc1 | 1% (inactive) |
| O=C(O)c1ccc(Nc2cc(Cl)c3nonc3c2[N+](=O)[O-])cc1 | 8.7% (inactive) |
| COc1cc([C@@H]2[C@H]3CN(C)CC=C3C(C#N)=C(N)C2(C#N)C#N)cc2c1OCO2 | 48.3% (inactive) |
| Cc1oc(=O)c(NC(=O)c2cccc(Cl)c2)cc1C(=O)c1ccccc1 | -3% (inactive) |
| COc1c(S(=O)(=O)Nc2cccnc2)ccc(Cl)c1Cl | 0.5% (inactive) |
| O=C(CCN1C(=O)/C(=C\C=C\c2ccccc2)SC1=S)Nc1ccc(C(=O)O)cc1 | 1.6% (inactive) |
| O=C1C(=O)N(CCN2CCOCC2)C(c2cccc(Cl)c2)/C1=C(\O)c1ccc2c(c1)OCCO2 (stereo not given) | -1.2% (inactive) |

| SMILES | inhibition |
| --- | --- |
| CCc1ccccc1NC(=O)c1cccc(NC(=O)/C=C/c2ccco2)c1 | 10.4% (inactive) |
| CCc1ccc(/C=C2/SC(=S)N(CCC(=O)Nc3ccc(C(=O)O)cc3)C2=O)cc1 | -13.9% (inactive) |
| CCN(CC)S(=O)(=O)c1ccc(Cl)c(NC(=O)c2ccccc2C)c1 | 4.8% (inactive) |
| COc1cc(/C=N/N=C(N)N)ccc1OCc1ccccc1Cl | -8.2% (inactive) |
| Cc1cc(=O)oc2c(C)c3occc3cc12 | -1.8% (inactive) |
| CCOC(=O)C1CCN(C(=O)CSc2ccccc2)CC1 | -1.8% (inactive) |
| Cc1cccc(/C=C2/S/C(=N/N=C3\CC4CCC3(C)C4(C)C)NC2=O)c1 (stereo not given) | 1.3% (inactive) |
| CC(C)(C)NC(=O)CN(C(=O)C(=O)Nc1ccc2c(c1)OCCO2)C1CCCC1 | 15.5% (inactive) |
| O=C1C2C3C=CC(C3)C2C(=O)N1CCCCCCN1C(=O)C2C3C=CC(C3)C2C1=O (stereo not given) | -2% (inactive) |
| COc1cccc(CN2CCN(Cc3cccc4nonc34)CC2CCO)c1 (stereo not given) | 8.1% (inactive) |
| CC1Cc2ccccc2N1C(=O)CSc1nc(-c2ccccc2)cs1 (stereo not given) | -14.5% (inactive) |
| COc1ccc(/C=N/N2C(=O)CN(C(=O)c3ccccc3)C2c2ccc(OC)cc2)cc1 (stereo not given) | 1.5% (inactive) |
| COc1ccc(/C=C2\OC(=S)N(C)C2=O)cc1 | 22.6% (inactive) |
| CS(=O)(=O)c1ccc(NCCc2ccc(S(N)(=O)=O)cc2)c([N+](=O)[O-])c1 | -3.1% (inactive) |
| CCOC(=O)N1CC=C2C(C#N)=C(N)C(C#N)(C#N)[C@H](c3ccccc3OCC)[C@H]2C1 | 2.1% (inactive) |
| CCOC(=O)c1cnn(CCOC(=O)C2CC2)c1NC(=O)C1CC1 | -5.8% (inactive) |
| CC(/C=C1\SC(=O)N(CCCC(=O)O)C1=O)=C\c1ccccc1 | -14.5% (inactive) |
| O=C(Nc1ccccc1F)C1CCCN(S(=O)(=O)c2ccc(-n3cnnn3)cc2)C1 (stereo not given) | 7.9% (inactive) |
| COC(=O)Cn1c(C)c(/C=C/c2cc[n+](C)cc2)c2ccccc21 | 17.9% (inactive) |
| O=S(=O)(NCCSc1ccccc1)c1cccs1 | -13.8% (inactive) |
| O=C(CCN1C(=O)c2ccncc2C1=O)Nc1ccc(F)cc1 | 3.7% (inactive) |

Reference: PubChem BioAssay AID2058 (Sanford-Burnham Center for Chemical Genomics, 2009)
